Experimental data from PubChem BioAssay (NCATS).
Several values for one entry are separate records, joined by “and”; a condition that tells them apart may be missing. Identical values can stand only once. Results filed as inconclusive are left out. Entries that show only a call come without a potency. Activity calls are given as the source filed them. Calls come from the whole dose curve; as a rule, active = well fitted cell-killing curve with a large enough effect; inconclusive = small, poorly fitted or top-dose-only effect; inactive = flat fitted curve, though single readings scatter.
Potency is the fitted concentration of half-maximal effect.

Experiment: Cellular viability qHTS for adrenocortical cancer (ACC) cell line NCI-H295R (AID 1963990); note: nearly all actives have a fitted effect of over 60% in size
Settings: CellTiter-Glo ATP luminescence, 48 h; series mostly up to 46.1 µM
Summary of the method: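 Adrenocortical carcinoma cells, suspended at 300 000 cells/mL in serum-free DMEM plus ITS, rested overnight before pin transfer of compound. After two days' incubation, ATP-dependent luminescence was recorded and curve-fitted.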
With `COc1ccc(/C=C/C(=O)Nc2ccccc2C(=O)O)cc1OC` the Potency was “inactive”.
With `O=C(c1ccc(NS(=O)(=O)c2cccc3cccnc23)cc1)N1CCN(CC2CC2)CC1` the Potency was “inactive”.
With `CCCCCN=C(N)N/N=C/c1c[nH]c2ccc(OC)cc12` the Potency was 23.1 µM (active).
For `COc1cccc2c1C(=O)c1c(O)c3c(c(O)c1C2=O)C[C@@](O)(C(C)=O)C[C@@H]3O[C@H]1C[C@H](N)[C@H](O)[C@H](C)O1`, the Potency was 461 nM (active) and 2.24 µM (active).
In the case of `CCN(CC)CCOC(=O)c1ccc(N)cc1`, the Potency is reported as “inactive”.
For `CN(C)CCOc1ccc(/C(=C(/CCCl)c2ccccc2)c2ccccc2)cc1`, the Potency was 8.91 µM (active).
With `COc1ccc2nc(SCc3ncc(C)c(OC)c3C)[nH]c2c1` the Potency was “inactive”.
For `CNC(=O)c1ccccc1Nc1nc(Nc2ccc3c(c2OC)CCC[C@@H](N2CCN(CCO)CC2)C3)ncc1Cl`, the Potency was 2.82 µM (active).
In the case of `O=C1C(O)=C(O)C(=O)C(O)=C1O`, the Potency is reported as “inactive”.
In the case of `CC(C)(O)C1CCC(Nc2ccc3ncc(-c4cccc(C(F)(F)F)c4)n3n2)CC1` (stereo not given), the Potency is reported as 4.47 µM (active).
In the case of `COC(=O)C1=C(C)NC(c2ncc(F)cc2F)=N[C@@H]1c1ccc(F)cc1Cl`, the Potency is reported as “inactive”.
In the case of `C=CC(=O)Nc1cc(N2CCN(CC)CC2)ccc1Nc1cc(N(C)C(=O)Nc2c(Cl)c(OC)cc(OC)c2Cl)ncn1`, the Potency is reported as “inactive”.
In the case of `O=c1ncccn1[C@@H]1O[C@H](CO)[C@@H](O)[C@H]1O`, the Potency is reported as “inactive”.
In the case of `COc1cccc(-c2cc(F)ccc2C2Cc3nc(N)nc(C)c3C(=O)N2)n1` (stereo not given), the Potency is reported as 0.0501 µM (active).
In the case of `CCN1CCN(Cc2ccc(NC(=O)c3ccc(C)c(/C=C/c4cnc5[nH]ccc5c4OC)c3)cc2C(F)(F)F)CC1`, the Potency is reported as 6.31 µM (active).
For `NC(=O)NC(=O)Cc1ccccc1`, the Potency was “inactive”.
With `COc1ccc(C(=O)c2ccccc2O)c(O)c1` the Potency was “inactive”.
In the case of `O=c1cc(N2CCOCC2)oc2c(-c3ccc4c(c3)OCCO4)csc12`, the Potency is reported as 2.51 µM (active).
For `Cc1cc(-c2ccccc2)nnc1NCCN1CCOCC1`, the Potency was “inactive”.
For `COc1cc(/C=C/C(=O)O[C@H]2CC[C@]34C[C@]35CC[C@]3(C)[C@@H]([C@H](C)CCC=C(C)C)CC[C@@]3(C)[C@@H]5CC[C@H]4C2(C)C)ccc1O`, the Potency was 18.4 µM (active).
In the case of `O=C1OC2(CCC(C(=O)Nc3ccn(-c4ccccc4F)n3)CC2)c2cnccc21` (stereo not given), the Potency is reported as “inactive”.
In the case of `OC1(c2ccc(Cl)c(C(F)(F)F)c2)CCN(CCCC(c2ccc(F)cc2)c2ccc(F)cc2)CC1`, the Potency is reported as 3.66 µM (active).
With `Cc1ccccc1-n1nc(-c2c(-c3ccc(F)cc3)nn3c2NC[C@@H](CO)C3)ccc1=O` the Potency was “inactive”.
With `CC1CCc2c(N3CCC(O)CC3)c(F)cc3c(=O)c(C(=O)O)cn1c23` (stereo not given) the Potency was “inactive”.
With `CCCC(=O)O[C@]1(C(=O)CC)CC[C@H]2[C@@H]3CCC4=CC(=O)CC[C@]4(C)[C@H]3[C@@H](O)C[C@@]21C` the Potency was “inactive”.
In the case of `COc1ccc(COc2ccc(Cc3cnc(N)nc3N)cc2OC)cc1`, the Potency is reported as “inactive”.
With `CCOC(=O)[C@@](C)(N)Cc1ccc(O)c(O)c1` the Potency was “inactive”.
In the case of `COc1cc(N2CCC(N3CCN(C)CC3)CC2)ccc1Nc1ncc(Cl)c(Nc2ccccc2P(C)(C)=O)n1`, the Potency is reported as 1.12 µM (active).
With `CC(C)=CCC/C(C)=C/CC/C(C)=C/C(=O)OCC(=O)[C@@]1(O)CC[C@H]2[C@@H]3CCC4=CC(=O)C=C[C@]4(C)[C@H]3[C@@H](O)C[C@@]21C` the Potency was “inactive”.
In the case of `NS(=O)(=O)c1cc(-c2nn[nH]n2)c(NCc2cccs2)cc1Cl`, the Potency is reported as “inactive”.
With `Cc1cc2c(C(C)C)c(O)c(O)c(C=O)c2c(O)c1-c1c(C)cc2c(C(C)C)c(O)c(O)c(C=O)c2c1O` the Potency was 8.2 µM (active).
With `Nc1ccc(O)cc1` the Potency was “inactive”.
With `COc1nc(OCc2cccc(-c3ccccc3)c2C)ccc1CNCCNC(C)=O` the Potency was 6.31 µM (active).
With `CCc1cccc2c3c([nH]c12)[C@@](CC)(CC(=O)O)OCC3` the Potency was “inactive”.
With `COc1ccc(CCN2CCC(Nc3nc4ccccc4n3Cc3ccc(F)cc3)CC2)cc1` the Potency was 14.6 µM (active).
In the case of `CO[C@@H]1[C@@H](O)[C@H](O)[C@@H](n2c3c(Cl)cccc3c3c4c(c5c6cccc(Cl)c6[nH]c5c32)C(=O)NC4=O)O[C@H]1CO`, the Potency is reported as 5.62 µM (active).
With `C[C@@H](O)[C@H]1C(=O)N2C(C(=O)O)=C([C@H]3CCCO3)S[C@H]12` the Potency was “inactive”.
For `Clc1ccccc1CN1CCc2sccc2C1`, the Potency was “inactive”.
With `COc1cc(N)c(Cl)cc1C(=O)NC1CCN(Cc2ccccc2)CC1` the Potency was “inactive”.
For `CN1CCN(c2ccc3nc(-c4c(N)c5c(F)cccc5[nH]c4=O)[nH]c3c2)CC1`, the Potency was 17.8 µM (active).
